HCMV inh = qHTS Assay for inhibitors of the human cytomegalovirus (HCMV); HFF cells, HCMV-luciferase reporter, 72 h; hits give low values; activity change, negative = inhibition, % at 57.5 µM; 410,000 tested, 4.5% active; in the data active = activity change below about -60%; inconclusive = no clear call, values can overlap the other calls; inactive = above about -39%
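Two compound doses tested in HFFs infected with HCMV-luciferase, MOI 1 PFU/cell, 72 h at 37C. Lysate luminescence read with OneGlo; data normalized against buffer-only and 10uM Salinomycin inhibitor controls.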
Lassa entry inh = qHTS for Inhibitors of binding or entry into cells for Lassa Virus; Lassa virus pseudotype entry inhibition, cell reporter; Potency, µM (doses to about 37.9 µM), inactives show top-dose activity change, negative = inhibition, hits mostly inhibitors; 300,000 tested, 1.2% active; AID 540256, 2011; calls by dose curve; tested in HEK293 cells; also: potency is read from the fitted curve at half-maximal effect; nearly all actives have a fitted effect of over 50% in size
FMDV antiviral = High Throughput Screening for Foot and Mouth Disease Virus Antivirals; FMDV antiviral cell-based qHTS; Potency, µM (top dose mostly 57.9 µM), inactives show at the top dose activity change, negative = inhibition, usual class: inhibitors; 410,000 tested, 1.2% active; calls by dose curve; tested in HEK293T cells; also: read-out not given here; potency is read from the fitted curve at half-maximal effect; nearly all actives have a fitted effect of over 45% in size
MARV entry inh = qHTS for inhibitors of binding or entry into cells for Marburg Virus | Marburg virus pseudotyped entry inhibition, cell reporter | AID 540276, 2011 | 300,000 tested, 1.8% active | Potency, µM (series often up to 37.8 µM), for inactives: top-dose activity change, negative = inhibition, most hits filed as inhibitors; calls by dose curve; tested in HEK293 cells; also: potency is read from the fitted curve at half-maximal effect
HCV inh = qHTS Assay for Inhibitors of Hepatitis C Virus (HCV); Potency, µM (highest dose often 41.8 µM), for the others: at the top dose activity change, negative = inhibition, hits mostly inhibitors; Huh7.5.1 HCVcc-Cre infection, luciferase reporter, 44 h; 340,000 tested, 3.4% active; active = well fitted inhibition curve with a large enough effect; inconclusive = small, poorly fitted or top-dose-only effect, or another doubt; inactive = no such curve, though single readings can be large or run the other way; also: potency is read from the fitted curve at half-maximal effect
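Cells (1,000/well) were plated 4 h before compound, then infected with HCVcc-Cre virus (~0.5 moi). After 44 h further culture, infection was read as luciferase luminescence following a 15 min substrate incubation at room temperature.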
Numbers without * were called inactive; u = inconclusive; x = not tested or not shown; ! = a repeat was not active; [ ] = dose if it differs, or a comment. In the library only some 7.9% were active in any assay of this set; here they are far more common. % is scaled to controls: 0 for no effect and ±100 for the full control effect.

SMILES	HCMV inh	Lassa entry inh	FMDV antiviral	MARV entry inh	HCV inh
CSc1ccc(C(=O)NCC(c2ccco2)N(C)C)cc1[N+](=O)[O-] (centres undefined)	-33.9	15.7%[46.1 µM]	6.5%	13.4%[46.1 µM]	-26.6%
CCc1ccc(-c2cc3c(N4CCN(c5ccccc5)CC4)nccn3n2)cc1	-4.6	21.1%[46.1 µM]	14.8%	u	x
O=C(O)c1ccc(NC(=O)c2cn(-c3ccccc3)nc2-c2ccc(Br)cc2)cc1	-63.6*!	-16.1%[46.1 µM]	-1.2%	-0.7%[46.1 µM]	9.6%
Cc1cccc(NC(=O)c2c(NC(=O)C(F)(F)F)sc3c2CCCCC3)c1	-100.1*	u	u	x	x
Cc1ccc(-c2nnc(NCCCO)c3ccccc23)cc1	29.4	x	-16.2%	x	u
COc1cccc(CN2C(=O)c3ccccc3C2C(=O)NCCc2ccccc2)c1 (centres undefined)	18.2	u	-0.1%	u	x
Cc1ccc(C(OCC(O)CNCc2ccc(F)cc2)c2ccccc2)cc1 (centres undefined)	-102.0*	x	u	x	8.91µM*
Cc1ccccc1C(=O)Nc1nnc(S(=O)(=O)N2CCCCC2)s1	15.6	x	-4.8%	x	13.9%
CCOc1ccc(C(=O)Nc2cccc([N+](=O)[O-])c2)cc1Br	-24.5	19.2%	7.4%	u	7.08µM*
C[N+](C)(C)CCCCCCCCCC[N+](C)(C)C	-12.4	13.0%	-17.6%	-25.8%	-0.2%[8.37 µM]
CCN(CC)CCCNC(=O)c1ccc(OCC(=O)Nc2ccccc2C(F)(F)F)c(OC)c1	-33.0	u	-1.7%	11.2µM*	u
Cc1ccc(-n2c(C)c3c(C)nnc(C)c3c2C)cc1N	-17.5	-5.5%	-16.9%	13.7%	u
CCCc1ccc(C(C)NC(=S)NC2CCCCC2)cc1 (centres undefined)	-73.1*	x	-25.0%	x	u
Cc1ccc(CSc2nc(=O)c3c(C)cc(C)nc3n2C2CC2)cc1	-101.3*	-11.3%[46.1 µM]	u	x	x
OC1(C#Cc2c(-c3ccsc3)oc3ccc(N4CCOCC4)cc23)CCCCC1	50.6	x	-32.5%	x	5.62µM*
Cc1ccc(S(=O)(=O)NCC2CCC(C(=O)NCc3ccc(F)cc3)CC2)cc1 (centres undefined)	0.0	u	-5.6%	x	x
COC1=C(C)C(=O)C2=C(C1=O)C1C3CC4=C(C(=O)C(OC)=C(C)C4=O)C(CNC(=O)C(C)=O)N3C(C#N)C(C2)N1C (centres undefined)	-97.3*	u	u	u	u
c1ccc(-c2cc3nc(NCC4CC4)nc(NCC4CCCCC4)c3s2)cc1	-91.9*	x	u	x	x
COc1ccc(OC)c(C2=Nn3c(nnc3-c3cc(C)[nH]n3)SC2)c1	122.5	u	-16.3%	u	-10.6%
CCc1ccccc1NC(=O)CN1C(=O)CCn2nc(-c3cccn3C)cc21	5.6	10.1%[46.1 µM]	-13.4%	x	x
CC(C)[C@@H]1CN=C(N)N1C[C@@H]1CCCN1C[C@H](C)N1C[C@@H](Cc2ccccc2)N(CCc2ccc(Cl)c(Cl)c2)C1=N	x	x	-2.5%	x	0.562µM*
CCN(c1ccccc1)S(=O)(=O)c1cccc(C(=O)N(C)CCOc2ccccc2)c1	-25.2	u	-3.7%	-28.1%	u
CCN1CCN(Cc2ccc(NC(=O)c3ccc(C)c(NC(=O)c4nccn4C)c3)cc2C(F)(F)F)CC1	-16.1	x	0.0%	x	-12.5%
COc1cc2ncn(-c3cc(OCCc4ccccc4)c(C(N)=O)s3)c2cc1OC	x	17.7µM*	x	x	x
CCc1cc2c(nc1CC)CCN(CC/C(C)=N/OC[C@@H](C)[C@H](OCc1ccccc1)C(C)C)C2	x	x	x	-16.5%[14.2 µM]	x
SMILES	HCMV inh	Lassa entry inh	FMDV antiviral	MARV entry inh	HCV inh
CC(C)(Oc1ccc(Cl)cc1)C(=O)N1CC2ON=C(c3c(F)cccc3Cl)C2C1 (centres undefined)	-24.5	x	x	x	x
COc1cc(C)cc2oc(=O)c(CC(=O)N3CCN(C(=O)C4COc5ccccc5O4)CC3)c(C)c12 (centres undefined)	-38.5	x	-20.2%	x	10µM*
COc1cc(NC(=O)c2cccc(Cl)c2)c(OC)cc1NC(=O)CN1CCOCC1	-72.0*	u	-3.6%	u	u
O=C(NC12CC3CC(CC(C3)C1)C2)c1ccc(COc2ccc(Cl)cc2[N+](=O)[O-])o1	x	u	u	u	8.91µM*
O=C(Cc1ccccc1)N/N=C/c1ccccc1OCc1ccc(Cl)cc1	6.1	-24.5%	7.7%	23.6%	u
Cc1cccc(-c2nn(-c3ccccc3)cc2C(=O)Nc2cccc(S(=O)(=O)NC3=NCCC3)c2)c1	-17.0	-1.5%	56.1%	-23.5%	-32.2%
COc1ccc(NC(=O)c2cccc(S(=O)(=O)N3CCCCC3)c2)c(OC)c1	-69.0*	0.4%[46.1 µM]	-6.5%	-26.9%[46.1 µM]	-20.2%
COc1cc(C=C(c2nc3ccccc3s2)c2nc3ccccc3s2)ccc1O	u	-2.3%[46.1 µM]	2.5%	u	u
Cc1ccc(C)n1-c1ccc(C(=O)NC2CCN(Cc3ccccc3)CC2)cc1	-61.7*	u	u	u	u
Cc1oc(-c2ccccc2F)nc1CS(=O)(=O)CC(=O)N1CCN(c2cccc(C(F)(F)F)c2)CC1	-23.8	25.3%[46.1 µM]	35.5µM*	u	x
CCOC(=O)CNC(=O)c1cc(-c2ccccn2)nc2c(C)c(Cl)ccc12	u	-16.5%	-15.6%	5.01µM*	-10.5%
COc1ccc(NC(=O)CCCn2c(=S)[nH]c3ccccc3c2=O)cc1	2.8	x	-7.1%	x	u
COc1ccccc1CNC(=O)c1cccc(NC(=O)c2ccccc2)c1	u	x	-26.6%	x	14.1µM*
Cc1ccc2c(c1)-c1nc(-c3ccc(Cl)cc3)cc(-c3coc4ccccc4c3=O)c1CO2	8.8	-10.5%[46.1 µM]	7.1%	-1.7%[46.1 µM]	x
CCOC1=CC(=O)N(CCN)C1	-5.5	x	x	x	x
CCCC(=O)Nc1ccc(Sc2ccc([N+](=O)[O-])cc2)cc1	-75.1*	10µM*	u	20µM*	u
COc1ccc(OC)c2sc(NC(=O)C(C)C)nc12	-6.0	x	-8.8%	x	7.94µM*
CCN(CC)CCOC(=O)c1ccc(Cl)cc1	-16.3	4.4%	-7.8%	-2.6%[46.1 µM]	13.9%
COc1ccc(Br)cc1C(=O)Nc1cccc2ccc(C)nc12	24.6	8.7%[46.1 µM]	-7.7%	8.2%[46.1 µM]	x
Cc1ccc(S(=O)(=O)N2CCN(CC(=O)N/N=C\c3ccc(Cl)c([N+](=O)[O-])c3)CC2)cc1	u	-37.3%	-11.2%	u	4.47µM*
CCCCN1/C(=C/c2cccc[n+]2C)Sc2cc(NC(C)=O)ccc21	3.8	x	-5.8%	x	-6.8%
COc1cc(S(=O)(=O)n2ccnc2C(C)C)ccc1Br	3.3	u	-0.1%	u	x
COc1ccc(NC(=O)c2cc3ccc(O)cc3o/c2=N\O)cc1	196.2	u	u	u	22.4µM*
COc1cccc(-c2cc(NC=O)c3ncc(-c4cccc(C(=O)N(C)C)c4)n3c2)c1	69.7	x	-17.8%	x	x
COc1ccc(-n2nnc3c(=O)n(Cc4cc(C)ccc4C)cnc32)cc1	-15.5	1.16µM*	6.5%	-23.2%	u
O=C(c1ccc(OCC2CCCO2)cc1)N1CCN(S(=O)(=O)c2cccc(F)c2)CC1 (centres undefined)	0.4	-3.4%	-17.9%	1.2%	-21.7%
Cc1ccc(C(=O)OCC(=O)N2CCc3ccccc32)cc1	-8.5	u	78.6%	-8.6%[46.1 µM]	13.6%
CCOC(=O)C1=C(C)NC2=C(C(=O)CCC2)C1c1cn(Cc2ccc(Cl)cc2Cl)nc1-c1ccccc1 (centres undefined)	-90.0*	-12.2%	-0.6%	u	u

Screens from PubChem BioAssay.
